Experimental findings from PubChem BioAssay (NCI) are described below.

Common to all, as to assay: NCI-60 one-dose screen, 48 h (100 = growth as untreated, 0 = no growth, -100 = all killed)
Common to all, as to conditions: 10 µM unless noted

Assay [1] has as its system T-47D breast.
Assay [2] has as its system BT-549 breast.
In assay [3] the test system is MDA-MB-435 melanoma.
The test system of assay [4] is SW-620 colon.
Assay [5] has as its system MCF7 breast.
Assay [6] has as its system HCT-116 colon.
Assay [7] deals with HCC-2998 colon.
In assay [8] the test system is KM12 colon.

The panel holds about 83,000 compounds, 20% with a hit somewhere; the sample as a whole holds those more often.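 Note: values are percent growth. 100 is the growth of untreated cells, values between 100 and 0 indicate rising inhibition; between -100 and 0 indicates cell death.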 Unmarked numbers belong to inactive results. Calls of active or inactive are those of the source. How the source made its calls: active means growth percent below 10; inactive means the rest.

`Clc1cccc(Cl)c1CSc1nc2ccccc2n2cccc12`: the growth in assay [1] was 25.1%; in assay [2] it was 98.7%; in assay [3], 66.8%; in assay [4], 97%; in assay [5] it was 17%; in assay [6] it was 86.9%. The growth was 109% in assay [7] and 84.4% in assay [8].

Take `C=CCC(O)C=C` (stereo unspecified): the growth in assay [1] was 95.6%; in assay [2], 104%; in assay [3], 111%; in assay [4], 104%; in assay [5], 98.2%; in assay [6], 105%. Further, the growth is 113% in assay [7] and 102% in assay [8].

Regarding `S=c1nc(-c2ccccn2)c(-c2ccccn2)n[nH]1`, the growth in assay [1] was 93.9%; in assay [2], 101%; in assay [3], 110%; in assay [4], 106%; in assay [5] it was 96.9%; in assay [6] it was 100%. Further, the values for the growth in assay [7] and in assay [8] were 99.5% and 97.4%, respectively.

Regarding `CCCCN(C=S)CCCC`, the growth in assay [1] is 81%; in assay [2], 97.4%; in assay [3] it was 105%; in assay [4], 96.4%; in assay [5], 87.6%; in assay [6], 98.9%. For the same compound, the growth in assay [7] and in assay [8] was 102% throughout.

Turning to `CC(C)(CC(=O)O)CC(=O)O`, the growth was 119% in assay [1]; 98.6% in assay [2]; 99.7% in assay [3]; 103% in assay [4]; 103% in assay [5]; 103% in assay [6]. The results for the growth in assay [7] and in assay [8] were 99.8% and 100%, respectively.

Take `Cc1ccc(C)c(CCO)c1`: the growth is 103% in assay [1]; 94.3% in assay [2]; 107% in assay [3]; 98.3% in assay [4]; 112% in assay [5]; 107% in assay [6]. Further, the growth in assay [7] was 103%; in assay [8], 101%.

In the case of `N#Cc1ccc(OC(=O)Nc2cc(Cl)cc(Cl)c2)cc1`, the growth in assay [1] is -12.2% [100 µM] (active); in assay [2] it was -27.1% [100 µM] (active); in assay [3], -9.08% [100 µM] (active); in assay [4], 4.92% [100 µM] (active); in assay [5] it was -25.7% [100 µM] (active); in assay [6], -62.7% [100 µM] (active). Besides, the growth in assay [7] is -8.43% [100 µM] (active); in assay [8], -15% [100 µM] (active).

Regarding `CCCOCc1cn[nH]n1`, the growth was 105% in assay [1]; 109% in assay [2]; 105% in assay [3]; 109% in assay [4]; 103% in assay [5]; 107% in assay [6]. The growth in assay [7] is 104%; in assay [8] it was 106%.

For `Cc1cc(C(=O)NN)c(C#N)c(=O)[nH]1`, the growth was 96.3% in assay [1]; 109% in assay [2]; 119% in assay [3]; 102% in assay [4]; 93% in assay [5]; 100% in assay [6]. Moreover, the figures for the growth in assay [7] and in assay [8] were 112% and 122%, respectively.

For the compound `C(=C\c1ccncc1)/c1ccncc1`, the growth in assay [1] was 129%; in assay [2] it was 91.2%; in assay [3], 110%; in assay [4], 104%; in assay [5], 128%; in assay [6] it was 115%. Moreover, the figures for the growth in assay [7] and in assay [8] were 99.3% and 112%, respectively.

With `O=S(Cc1ccccc1)/C(=C/NC(=S)Nc1ccccc1)c1ccccc1` (stereo unspecified), the growth is 90.2% in assay [1]; 97.6% in assay [2]; 104% in assay [3]; 104% in assay [4]; 102% in assay [5]; 91.1% in assay [6]. The figures for the growth in assay [7] and in assay [8] were 102% and 99%, respectively.

With `CC1(C)CCC(C)(C)NC(=S)N1`, the growth is 98.5% in assay [1]; 105% in assay [2]; 111% in assay [3]; 111% in assay [4]; 103% in assay [5]; 98.9% in assay [6]. In addition, the growth in assay [7] is 109%; in assay [8], 99.1%.

In the case of `Cc1onc(-c2ccccc2Cl)c1C(=O)Cl`, the growth was 99.5% in assay [1]; 117% in assay [2]; 95.3% in assay [3]; 103% in assay [4]; 89% in assay [5]; 105% in assay [6]. The growth in assay [7] is 102%; in assay [8], 119%.

As for `NCC(O)C(O)C(O)C(O)CO` (stereo unspecified), the growth in assay [1] was 84.1%; in assay [2], 91.3%; in assay [3] it was 100%; in assay [4], 97.2%; in assay [5] it was 97.1%; in assay [6], 86.4%. For the same compound, the growth was 99.1% in assay [7] and 98.5% in assay [8].

Take `O=C(O)C1CSC(c2ccccc2)N1` (stereo unspecified): the growth was 101% in assay [1]; 104% in assay [2]; 108% in assay [3]; 95.2% in assay [4]; 91.5% in assay [5]; 101% in assay [6]. Further, the values for the growth in assay [7] and in assay [8] were 103% and 101%, respectively.

Regarding `CC(C)(C)[Si](C)(C)OCC1OC(n2cnc3c(N)ncnc32)CC1OS(C)(=O)=O` (stereo unspecified), the growth was 97.8% in assay [1]; 107% in assay [2]; 112% in assay [3]; 98.1% in assay [4]; 105% in assay [5]; 102% in assay [6]. The growth is 103% in assay [7] and 95.7% in assay [8].

Turning to `CCCCCCCCCCCCCCCCCC(=O)NCCNC(=O)CCCCCCCCCCCCCCCCC`, the growth was 78.6% in assay [1]; 105% in assay [2]; 94.2% in assay [3]; 102% in assay [4]; 71.6% in assay [5]; 70.2% in assay [6]. Moreover, the growth is 82.1% in assay [7] and 96.4% in assay [8].
